Laboratory results reported in PubChem BioAssay (NCI).
The panel holds about 79,000 compounds, 15% with a hit somewhere; the sample as a whole holds those more often. Calls of active or inactive are those of the source. No stated cut-off is given here; in the data, active means growth inhibition above about 70%; inactive means the rest.

Columns and labels:
[1] = NCI Yeast Anticancer Drug Screen. Data for the rad50 strain (AID 155);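 further: 0% = growth of vehicle-only cultures of the same strain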; conditions: S. cerevisiae rad50 strain growth inhibition, stronger effect = higher value
Procedure, shortened: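 Growth of the mutant yeast was measured after compound exposure and referenced to vehicle-treated cultures.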

[2] = NCI Yeast Anticancer Drug Screen. Data for the mec2-1 strain (AID 157); conditions: S. cerevisiae mec2-1 strain, stronger effect = higher value
Procedure, shortened: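 Using mec2-1 yeast: add compound, measure growth, express inhibition versus vehicle-treated cultures.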

[3] = NCI Yeast Anticancer Drug Screen. Data for the sgs1 mgt1 strain (AID 161);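 further: 0% = growth of cultures given vehicle only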; conditions: S. cerevisiae sgs1 mgt1 strain, stronger effect = higher value
Procedure, shortened: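 Yeast cells carrying a defined DNA-repair defect were exposed to test compounds. Growth inhibition was measured relative to vehicle-treated controls.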

[4] = NCI Yeast Anticancer Drug Screen. Data for the cln2 rad14 strain (AID 165);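 further: 0% = growth equal to vehicle treated cultures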; conditions: S. cerevisiae cln2 rad14 strain, stronger effect = higher value
Procedure, shortened: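 Yeast strain cln2 rad14, bearing defects in cell cycle control and DNA repair, serves as the test system; values reflect growth inhibition compared with vehicle.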

[5] = NCI Yeast Anticancer Drug Screen. Data for the bub3 strain (AID 167); conditions: S. cerevisiae bub3 mutant strain, stronger effect = higher value
Procedure, shortened: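 Whole-cell yeast assay. The mutant strain was incubated with compounds, and growth inhibition was determined by comparison with vehicle-treated cells.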

[6] = NCI Yeast Anticancer Drug Screen. Data for the mlh1 rad18 strain (AID 175); conditions: S. cerevisiae mlh1 rad18 strain growth inhibition, stronger effect = higher value
Procedure, shortened: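 Steps: expose repair-defective yeast to compound; measure growth; express inhibition against vehicle-treated controls.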

[7] = at 5.0 µM (retest, dose inferred, filed as 0.5)
[8] = at 50.0 µM (retest, dose inferred, filed as 5.0)

Measured: growth inhibition

CC(=O)C1=C(C)O/C(=C/c2ccc(Cl)cc2)C1=O
active: [1]; [8] 94% | [2]; [8] 99% | [3]; [8] 99% | [3]; at 50.0 µM 85.7% | [4]; [8] 90% | [4]; at 50.0 µM 79% | [5]; [8] 99% | [5]; at 50.0 µM 83.2% | [6]; [8] 98% | [6]; at 50.0 µM 91.8%
inactive: [1]; [7] 27% | [1]; at 50.0 µM 49.5% | [2]; [7] 28% | [2]; at 50.0 µM 32% | [3]; [7] 34% | [4]; [7] 34% | [5]; [7] 31% | [6]; [7] 34%

N#CSCN1C(=O)C2CC=CCC2C1=O (stereo not given)
inactive: [1]; [7] 14% | [2]; [7] 2% | [3]; [7] 8% | [3]; at 50.0 µM 49.5% | [4]; [7] 9% | [4]; at 50.0 µM 49.5% | [5]; [7] 6% | [6]; [7] 11% | [6]; at 50.0 µM 50.4%
active: [1]; [8] 93% | [1]; at 50.0 µM 93% | [2]; [8] 95% | [2]; at 50.0 µM 97.1% | [3]; [8] 94% | [4]; [8] 94% | [5]; [8] 95% | [5]; at 50.0 µM 95.5% | [6]; [8] 96%

COc1ccc(/C=C/c2ccc3ccccc3n2)cc1OC
active: [1]; [8] 97% | [1]; at 50.0 µM 93.8% | [2]; [8] 98% | [2]; at 50.0 µM 97% | [3]; [8] 93% | [3]; at 50.0 µM 97.5% | [4]; [8] 96% | [4]; at 50.0 µM 83.6% | [5]; [8] 98% | [5]; at 50.0 µM 95.3% | [6]; [8] 97% | [6]; at 50.0 µM 95.7%
inactive: [1]; [7] 3% | [2]; [7] 8% | [3]; [7] 3% | [4]; [7] 1% | [5]; [7] 10% | [6]; [7] -1%

O=C1OC2(CCCC2)OC1c1ccccc1 (stereo not given)
inactive: [1]; [7] 2% | [1]; [8] -7% | [1]; at 50.0 µM 14.9% | [2]; [7] -1% | [2]; [8] 2% | [2]; at 50.0 µM -17.6% | [3]; [7] -2% | [3]; [8] -7% | [3]; at 50.0 µM -9.7% | [4]; [7] -4% | [4]; [8] 0% | [5]; [7] -5% | [5]; [8] -4% | [5]; at 50.0 µM 13.2% | [6]; [7] -5% | [6]; [8] -9% | [6]; at 50.0 µM -6.4%
active: [4]; at 50.0 µM 72.2%

CCCCOC(=O)C(=O)/C(=C/N1C(=O)/C(=C/C(C)=C/c2ccccc2)SC1=S)C(=O)C=C(C)C
inactive: [1]; [7] 0% | [1]; [8] 8% | [1]; at 50.0 µM 39.7% | [2]; [7] -13% | [2]; [8] 10% | [2]; at 50.0 µM 63.4% | [3]; [7] -10% | [3]; [8] 5% | [3]; at 50.0 µM 50.5% | [4]; [7] -25% | [4]; [8] 11% | [4]; at 50.0 µM 46.8% | [5]; [7] -10% | [5]; [8] 26% | [5]; at 50.0 µM 68% | [6]; [7] 1% | [6]; [8] 14%
active: [6]; at 50.0 µM 71.1%

Cc1ccc(C)c(N2C(=O)C(=O)c3c(C)ccc(C)c32)c1
inactive: [1]; [7] 12% | [2]; [7] 13% | [2]; [8] 66% | [3]; [7] 12% | [4]; [7] 27% | [4]; [8] 23% | [5]; [7] 8% | [5]; [8] 10% | [6]; [7] 14%
active: [1]; [8] 96% | [1]; at 50.0 µM 99% | [2]; at 50.0 µM 99% | [3]; [8] 98% | [3]; at 50.0 µM 97.7% | [4]; at 50.0 µM 89.8% | [5]; at 50.0 µM 97.8% | [6]; [8] 80% | [6]; at 50.0 µM 98.8%

CC(NNC(=S)N1CCCC1)c1ccc2ccccc2n1 (stereo not given)
inactive: [1]; [7] 24% | [2]; [7] 6% | [3]; [7] 22% | [4]; [7] 4% | [5]; [7] 7% | [6]; [7] 15%
active: [1]; [8] 96% | [1]; at 50.0 µM 98% | [2]; [8] 96% | [2]; at 50.0 µM 98.2% | [3]; [8] 96% | [3]; at 50.0 µM 98% | [4]; [8] 95% | [4]; at 50.0 µM 97% | [5]; [8] 97% | [5]; at 50.0 µM 98.2% | [6]; [8] 98% | [6]; at 50.0 µM 96.4%

Cc1cccc2c(C(=O)CBr)cc(-c3ccc(Cl)cc3)nc12
inactive: [1]; [7] 54% | [4]; [7] 36%
active: [1]; [8] 91% | [1]; at 50.0 µM 95.7% | [2]; [7] 89% | [2]; [8] 93% | [2]; at 50.0 µM 95.3% | [3]; [7] 96% | [3]; [8] 91% | [3]; at 50.0 µM 95.2% | [4]; [8] 85% | [4]; at 50.0 µM 85.8% | [5]; [7] 74% | [5]; [8] 92% | [5]; at 50.0 µM 95% | [6]; [7] 88% | [6]; [8] 90% | [6]; at 50.0 µM 95.5%

Cc1ccc2[nH]c3c(c2c1)[n+]([O-])c1ccccc1[n+]3[O-]
inactive: [1]; [7] 5% | [1]; [8] 16% | [1]; at 50.0 µM -17.4% | [2]; [7] 3% | [2]; [8] -4% | [2]; at 50.0 µM 35.5% | [3]; [7] -8% | [3]; [8] -13% | [3]; at 50.0 µM 5.8% | [4]; [7] -4% | [4]; [8] -7% | [4]; at 50.0 µM -22.5% | [5]; [7] -8% | [5]; [8] -6% | [5]; at 50.0 µM 37.3% | [6]; [7] -6% | [6]; [8] 7% | [6]; at 50.0 µM -0.5%

CCCCCCCCNS(=O)(=O)c1ccc(N)cc1
active: [1]; at 50.0 µM 80.8% | [3]; at 50.0 µM 70.5% | [6]; at 50.0 µM 79.2%
inactive: [1]; [7] 4% | [1]; [8] 9% | [2]; [7] 0% | [2]; [8] 2% | [2]; at 50.0 µM 25.2% | [3]; [7] 7% | [3]; [8] 2% | [4]; [7] 2% | [4]; [8] 0% | [4]; at 50.0 µM 16.8% | [5]; [7] 1% | [5]; [8] 0% | [5]; at 50.0 µM 61.2% | [6]; [7] 6% | [6]; [8] 2%
